Measurements taken from PubChem BioAssay (EPA / NIEHS).
Inconclusive results are not listed. Where a structure was tested more than once in an assay, its records may differ in their call. The source made the active and inactive calls. Rule for the calls: active = hit-call score of the fitted dose curve at least 0.9, where 1 is the maximum; inconclusive = response in the unintended direction; inactive = score below 0.9.

Target: Estrogen receptor (Homo sapiens) (UniProt P03372)
Assay: CCTE_Deisenroth_AIME_384WELL_LUC_Inactive: CCTE's 384-well Estrogen Receptor Transactivation Assay without AIME metabolic competence (ERTA luciferase; metabolism negative), Deisenroth Lab (AID 2284038);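 note: hits raise estrogen receptor luciferase signal so potencies reflect agonists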
Procedure: CCTE_Deisenroth_AIME_384WELL (AIME metabolism assay) is a cell-based, single-readout assay that uses VM7Luc4E2, a human mammary gland/breast cell line, with measurements taken at 24 hour after chemical dosing in a 384-well plate.CCTE_Deisenroth_AIME_384WELL_LUC_Inactive is one of four assay components measured or calculated from the CCTE_Deisenroth_AIME_384WELL assay. It is designed to make measurements of luciferase induction, a form of inducible reporter, as detected with bioluminescence signals by luciferase-coupled ATP quantitation technology.CCTE_Deisenroth_AIME_384WELL_LUC_Inactive is a component of the CCTE_Deisenroth_AIME_384WELL assay that measures the effect of retroftting the VM7Luc ERTA assay with the Alginate Immobolization of Metabolic Enzymes (AIME) metabolism method. AIME is optimized to impart phase I hepatic metabolism using phenobarbital/beta-naphthoflavone induced hepatic S9 from male Sprague Dawley rats. Parent chemicals are incubated for 2 hours in the AIME assay prior to transfer to the VM7Luc ERTA assay plate. […] This endpoint evaluates reporter induction in metabolism negative mode. Using a type of inducible reporter in VM7Luc cells, gain-of-signal activity can be used to understand changes in the reporter gene as they relate to xenobiotic metabolism and the gene ESR1. This assay endpoint, CCTE_Deisenroth_AIME_384WELL_LUC_Inactive, was analyzed in the positive analysis fitting direction relative to 17beta-estradiol as the positive control in the ERTA assay. To generalize the intended target to other relatable targets, this assay endpoint is annotated to the nuclear receptor intended target family, where the subfamily is steroidal.
The AIME procedure consists of a preparative "pre-stamping" step using a barium chloride/poly-L-lysine (PLL) solution followed by "stamping" the lid in alginate-hepatic S9 (metabolism positive) or alginate-water (metabolism negative) to form microspheres. Once stamping is completed, the AIME lids are placed in duplicate microplates (metabolism positive or negative) containing chemical solutions and incubated for two hours to facilitate metabolic reactions. The conditioned medium, containing parent chemical or metabolites, is then transferred to the cell-based VM7Luc Estrogen Receptor Transactivation Assay (ERTA) for 24 hours. A typical experimental design tests a 10-point concentration series (0.002 - 200 uM) for 8 compounds (96-well format)1 or 32 compounds (384-well format)2 in single technical replicate. AIME assay controls include trans-stilbene (bioactivated control) and ethylparaben (bioinactivated control). ERTA assay plate controls include 17-beta estradiol (positive control) and DMSO (solvent control). Experiments typically comprise a minimum of four experimental replicates (n=4).

Estrogen receptor (Homo sapiens), sequence (P03372 whole entry, looked up): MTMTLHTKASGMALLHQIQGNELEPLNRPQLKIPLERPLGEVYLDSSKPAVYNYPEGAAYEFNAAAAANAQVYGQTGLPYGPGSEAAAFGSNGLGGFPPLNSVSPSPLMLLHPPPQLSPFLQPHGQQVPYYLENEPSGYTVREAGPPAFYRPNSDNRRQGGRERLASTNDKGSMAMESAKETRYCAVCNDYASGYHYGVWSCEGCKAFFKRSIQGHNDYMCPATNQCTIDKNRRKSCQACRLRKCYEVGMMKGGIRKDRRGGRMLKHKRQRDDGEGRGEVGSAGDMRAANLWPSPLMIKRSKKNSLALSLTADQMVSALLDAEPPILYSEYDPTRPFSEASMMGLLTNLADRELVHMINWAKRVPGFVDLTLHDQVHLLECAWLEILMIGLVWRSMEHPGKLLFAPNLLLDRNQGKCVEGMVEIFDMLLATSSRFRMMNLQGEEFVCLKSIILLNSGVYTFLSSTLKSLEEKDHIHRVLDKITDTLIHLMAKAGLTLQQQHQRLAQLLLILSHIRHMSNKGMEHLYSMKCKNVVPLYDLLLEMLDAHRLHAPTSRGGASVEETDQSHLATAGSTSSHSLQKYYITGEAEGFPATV

Q: For `O=C(O)C(F)(F)C(F)(F)C(F)(F)C(F)(F)C(F)(F)C(F)(F)C(F)(F)C(F)(F)F`, which outcome is on record?
A: inactive

Q: Which outcome does the source give for `O=C(N[C@H]1CN2CCC1CC2)c1cc2ccoc2cn1` here?
A: inactive

Q: What does the source list for `OCC(O)CO`?
A: AC50: 0.417 nM (active); outcome: inactive

Q: With `Cc1cccc([N+](=O)[O-])c1` as the compound, how does the outcome read?
A: inactive

Q: For `Clc1ccc(Cl)cc1`, which outcome is on record?
A: inactive

Q: `Cc1cc2c3c(c1)C(c1ccccc1)=N[C@@H](NC(=O)c1ccncc1)C(=O)N3CC2` was tested. Which outcome did it give?
A: inactive

Q: With `c1ccc(-c2ccccc2)cc1` as the compound, how does the outcome read?
A: inactive

Q: `CCCN(CCC)N=O` was tested. Which outcome did it give?
A: inactive

Q: `CCC(C)(c1ccc(O)cc1)c1ccc(O)cc1` was tested. Which AC50 did it give?
A: 206 nM (active)

Q: For `COS(=O)(=O)OC`, which outcome is on record?
A: inactive

Q: Which outcome does the source give for `CN(C)CCO` here?
A: inactive

Q: How did the outcome turn out when `C=CC(=O)NCNC(=O)C=C` was run?
A: inactive

Q: `CCCCCCOC(=O)c1ccccc1C(=O)OCCCCCC` was tested. Which outcome did it give?
A: inactive

Q: For `Cc1cc(-c2ccc(N)c(C)c2)ccc1N`, which AC50 is on record?
A: 15200 nM (active)

Q: How did the outcome turn out when `Cc1ccccc1O` was run?
A: inactive

Q: How did the AC50 turn out when `CCCCCCCCCc1ccc(O)cc1` was run?
A: 24500 nM (active)

Q: With `COc1ccc(O)c(C(C)(C)C)c1` as the compound, how does the outcome read?
A: inactive

Q: For `c1cc2ccc3cccc4ccc(c1)c2c34`, which outcome is on record?
A: inactive

Q: Which outcome does the source give for `Nc1ccc(-c2ccc(N)cc2)cc1` here?
A: inactive

Q: How did the outcome turn out when `ClC1=C(Cl)[C@]2(Cl)[C@@H]3[C@H]4C[C@H]([C@@H]5O[C@H]45)[C@@H]3[C@@]1(Cl)C2(Cl)Cl` was run?
A: inactive

Q: How did the outcome turn out when `O=S(=O)(O)C(F)(F)C(F)(F)C(F)(F)C(F)(F)C(F)(F)C(F)(F)F` was run?
A: inactive

Q: For `C1CC2OC2CC1C1CO1` (stereo unspecified), which outcome is on record?
A: inactive

Q: For `CCOCCOC(C)=O`, which outcome is on record?
A: inactive

Q: `C[C@]12CCC(=O)C=C1CC[C@@H]1[C@@H]2CC[C@@]2(C)[C@H]1CC[C@]2(C)O` was tested. Which AC50 did it give?
A: 1630 nM (active)

Q: `C[C@]12CCC(=O)C=C1CC[C@@H]1[C@@H]2CC[C@]2(C)C(=O)CC[C@@H]12` was tested. Which outcome did it give?
A: inactive

Q: With `Cc1ccc(O)c(C)c1` as the compound, how does the outcome read?
A: inactive

Q: For `CCC(=O)O[C@H]1CC[C@H]2[C@@H]3CCC4=CC(=O)CC[C@]4(C)[C@H]3CC[C@]12C`, which outcome is on record?
A: inactive

Q: With `Clc1ccc(C(Cl)(Cl)Cl)cc1` as the compound, how does the outcome read?
A: inactive

Q: With `Sc1ccccc1` as the compound, how does the outcome read?
A: inactive

Q: How did the outcome turn out when `Nn1cnnc1` was run?
A: inactive
